Measured values taken from PubChem BioAssay (EPA / NIEHS).
The source made the active and inactive calls. How the source made its calls: active means hit-call score of the fitted dose curve at least 0.9, where 1 is the maximum; inactive means score below 0.9.

Target: CCAAT/enhancer-binding protein beta (Homo sapiens) (UniProt P17676)
Experiment: ATG_C_EBP_CIS: Attagene CIS-FACTORIAL HepG2 Assay for human CCAAT/Enhancer Binding Protein (C/EBP) beta (AID 2282927)
Conditions: HepG2 Attagene cis-factorial transcription factor reporter; actives raise or lower the signal
Procedure, shortened: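 Transiently transfected HepG2 (MRTU library, endogenous TF-driven promoters); 24 h dosing; total RNA → oligo(dT) RT → PCR → 6-FAM primer extension → HpaI digest → CE; fit bidirectionally vs DMSO.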

Chain of CCAAT/enhancer-binding protein beta (Homo sapiens) (P17676 whole entry, looked up): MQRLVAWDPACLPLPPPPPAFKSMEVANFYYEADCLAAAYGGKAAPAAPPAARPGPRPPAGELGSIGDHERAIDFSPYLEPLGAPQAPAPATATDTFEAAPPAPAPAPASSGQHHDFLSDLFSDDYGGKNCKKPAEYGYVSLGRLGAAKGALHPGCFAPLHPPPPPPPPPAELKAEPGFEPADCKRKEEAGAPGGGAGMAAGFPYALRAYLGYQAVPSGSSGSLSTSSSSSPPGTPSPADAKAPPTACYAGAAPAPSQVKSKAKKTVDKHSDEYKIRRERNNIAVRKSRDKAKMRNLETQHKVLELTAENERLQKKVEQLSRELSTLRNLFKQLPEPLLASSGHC

Which outcome does the source give for O=C1C(Cl)=C(Cl)C(=O)C(Cl)=C1Cl here?
The outcome was “inactive”.

Which outcome does the source give for N#CCCCCC#N here?
The outcome was “inactive”.

With CC1CCC(=O)O1 (stereo not given) as the compound, how does the outcome read?
The outcome was “inactive”.

How did the outcome turn out when COc1cc(OC)c(OC)cc1C=O was run?
Its outcome is “inactive”.

For CC(C)c1ccc(O)cc1, which outcome is on record?
Its outcome is “inactive”.

How did the outcome turn out when C[N+](C)(C)CC(=O)[O-] was run?
Its outcome is “inactive”.

With CC(C)(c1cc(Cl)c(O)c(Cl)c1)c1cc(Cl)c(O)c(Cl)c1 as the compound, how does the outcome read?
Its outcome is “inactive”.

For O=C(NCNC(=O)NC1C(=O)NC(=O)N1CO)NC1C(=O)NC(=O)N1CO (stereo not given), which outcome is on record?
Its outcome is “inactive”.

Which outcome does the source give for [N-]=[N+]=CC(=O)OC[C@H](N)C(=O)O here?
The outcome was “inactive”.

How did the outcome turn out when COCC(=O)N(c1c(C)cccc1C)N1CCOC1=O was run?
Its outcome is “inactive”.

For CC(C)CCCCCCCOP(=O)(Oc1ccccc1)Oc1ccccc1, which outcome is on record?
The outcome was “inactive”.

For CCC1CCC(=O)O1 (stereo not given), which outcome is on record?
Its outcome is “inactive”.

How did the outcome turn out when C=COCCCl was run?
Its outcome is “inactive”.

For C=CCN(CC=C)C(=O)C(Cl)Cl, which outcome is on record?
The outcome was “inactive”.

For CC[N+](=O)[O-], which outcome is on record?
Its outcome is “inactive”.

How did the outcome turn out when CC(Cc1ccc(C(C)(C)C)cc1)CN1C[C@@H](C)O[C@@H](C)C1 (stereo not given in full) was run?
The outcome was “inactive”.

For [Cl-].[Cl-].[Cl-].[Yb+3], which outcome is on record?
The outcome was “inactive”.

CCOC(=O)N(C)N=O was tested. Which outcome did it give?
Its outcome is “inactive”.

Which outcome does the source give for O=CNC(N1CCN(C(NC=O)C(Cl)(Cl)Cl)CC1)C(Cl)(Cl)Cl (stereo not given) here?
The outcome was “inactive”.

Which outcome does the source give for CCC[N+](=O)[O-] here?
Its outcome is “inactive”.

Which outcome does the source give for CC(C)(O)C#N here?
The outcome was “inactive”.

Which outcome does the source give for CC(C)C#N here?
Its outcome is “inactive”.

Which outcome does the source give for S=c1[nH]c2ccccc2[nH]1 here?
Its outcome is “inactive”.

How did the outcome turn out when CCCCCc1cc(O)cc(O)c1 was run?
The outcome was “inactive”.

For c1ccc(Nc2ccc3ccccc3c2)cc1, which outcome is on record?
The outcome was “inactive”.

CSc1nc(N=[N+]=[N-])nc(NC(C)C)n1 was tested. Which outcome did it give?
Its outcome is “inactive”.

For CC=Cc1ccc2c(c1)OCO2, which outcome is on record?
Its outcome is “inactive”.

Cc1ccc(OP(=O)(Oc2ccc(C)cc2)Oc2ccc(C)cc2)cc1 (tested in a mixture with another compound) was tested. Which outcome did it give?
The outcome was “inactive”.

For ClC1=C(Cl)[C@]2(Cl)[C@@H]3[C@@H](Cl)[C@H](Cl)C[C@@H]3[C@@]1(Cl)C2(Cl)Cl, which outcome is on record?
Its outcome is “inactive”.

For O=S(=O)(c1ccccc1)c1ccccc1, which outcome is on record?
Its outcome is “inactive”.

For CCC(C)c1cc(C(C)(C)C)cc(-n2nc3ccccc3n2)c1O (stereo not given), which outcome is on record?
Its outcome is “inactive”.

For CC1(C)C(=O)NC(=O)NC1=O, which outcome is on record?
The outcome was “inactive”.

With CC(=O)/C=C/c1ccccc1 as the compound, how does the outcome read?
Its outcome is “inactive”.

Which outcome does the source give for c1ccc(P(c2ccccc2)c2ccccc2)cc1 here?
Its outcome is “inactive”.

With CCOC(=O)COc1ccc(Cl)cc1Cl as the compound, how does the outcome read?
The outcome was “inactive”.

With CCN(CC)C(=S)S as the compound, how does the outcome read?
The outcome was “inactive”.

For N#Cc1cccc(C#N)c1, which outcome is on record?
Its outcome is “inactive”.

How did the outcome turn out when O=C1Nc2ccc(Cl)cc2C(c2ccccc2)=NC1O (stereo not given) was run?
Its outcome is “inactive”.

For N#CC(c1ccccc1)c1ccccc1, which outcome is on record?
The outcome was “inactive”.

How did the outcome turn out when C[N+](C)=CCl was run?
Its outcome is “inactive”.
